Our source for the inhibition (reported as % activation of signal) values is PubChem BioAssay AID588458 (Sanford-Burnham Center for Chemical Genomics, 2011).

About 3,000 (0.83%) of roughly 360,000 compounds were called active. This is one part of a sample in which actives are shown more often than they occur. Rule as the data show it: active = inhibition above about 50%; inactive = the rest.

For this test, the target named is DNA (cytosine-5)-methyltransferase 1 (Homo sapiens) (UniProt P26358). The experiment in a line: inhibition of DNA methyltransferase DNMT1 – biochemical, molecular beacon, fluorescence, HinP1I cleavage, uHTS, primary screen (AID 588458). The note with it: at 10 µM, hits give high values.
Sequence of DNA (cytosine-5)-methyltransferase 1 (Homo sapiens) (P26358 504-1616 limits assumed): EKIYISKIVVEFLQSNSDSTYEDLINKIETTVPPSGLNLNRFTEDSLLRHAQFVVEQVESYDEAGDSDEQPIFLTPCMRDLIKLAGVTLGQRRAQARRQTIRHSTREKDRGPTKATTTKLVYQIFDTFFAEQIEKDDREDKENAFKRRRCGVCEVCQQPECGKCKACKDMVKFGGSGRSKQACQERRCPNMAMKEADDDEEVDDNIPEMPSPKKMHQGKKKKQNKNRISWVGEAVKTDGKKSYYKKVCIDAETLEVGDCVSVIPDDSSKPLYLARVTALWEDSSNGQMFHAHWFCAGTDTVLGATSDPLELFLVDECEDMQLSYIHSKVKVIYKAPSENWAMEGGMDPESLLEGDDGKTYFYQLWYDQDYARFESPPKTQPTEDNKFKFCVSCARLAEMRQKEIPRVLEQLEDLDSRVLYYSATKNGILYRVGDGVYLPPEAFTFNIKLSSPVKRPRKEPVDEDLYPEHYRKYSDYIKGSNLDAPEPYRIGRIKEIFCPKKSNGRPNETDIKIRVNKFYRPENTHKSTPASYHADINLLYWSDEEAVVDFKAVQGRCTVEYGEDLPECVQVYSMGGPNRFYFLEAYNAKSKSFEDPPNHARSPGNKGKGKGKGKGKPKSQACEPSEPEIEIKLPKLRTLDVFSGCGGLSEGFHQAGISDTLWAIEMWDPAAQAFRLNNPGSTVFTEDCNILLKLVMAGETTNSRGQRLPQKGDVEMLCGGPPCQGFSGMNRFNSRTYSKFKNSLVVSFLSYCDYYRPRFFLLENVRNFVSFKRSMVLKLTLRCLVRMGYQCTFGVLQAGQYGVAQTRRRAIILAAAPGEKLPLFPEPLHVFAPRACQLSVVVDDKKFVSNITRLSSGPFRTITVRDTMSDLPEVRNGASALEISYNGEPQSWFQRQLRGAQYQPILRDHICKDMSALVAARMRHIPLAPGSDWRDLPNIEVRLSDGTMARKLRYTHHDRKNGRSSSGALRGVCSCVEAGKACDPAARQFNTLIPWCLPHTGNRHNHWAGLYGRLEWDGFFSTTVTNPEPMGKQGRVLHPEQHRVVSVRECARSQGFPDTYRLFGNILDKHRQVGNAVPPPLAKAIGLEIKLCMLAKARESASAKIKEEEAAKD
As to `Cc1cc(C)cc(OCC(=O)Nc2ccc(N3CCOCC3)cc2N2CCOCC2)c1`, the inhibition (reported as % activation of signal) was -5.22% (inactive).
`CN(C)/C=C(/C(=O)c1ccc(F)cc1)S(=O)(=O)c1ccc(F)cc1`: the inhibition (reported as % activation of signal) was 1.17% (inactive).
The same measure for `CCN(CC)C(=O)CSc1nnc(-c2ccc(S(=O)(=O)NCc3ccccc3Cl)cc2)o1`: 4.4% (inactive); for `O=C(Nc1cccc(-c2nc3ccccc3[nH]2)c1)c1ccc(C(=O)Nc2cccc(-c3nc4ccccc4[nH]3)c2)cc1`: 56.8% (active).
In the case of `Cc1ccc(C)c(C(O)c2ncc(-c3cccc4ccccc34)[nH]2)c1` (stereo not given) it was -0.1% (inactive).
Turning to `COc1ccc(CN2C[C@H]3CON(C)[C@H]3C[C@H]2c2ccc(-c3cccc(F)c3)cc2)cc1`, the inhibition (reported as % activation of signal) is -13.2% (inactive).
With `CCOc1cccc(/C=N/N2C(=O)CSC2=S)c1O`, the inhibition (reported as % activation of signal) was -12.4% (inactive).
On to `CCOc1ccc(NC(=O)CSc2ncnc3c2sc2ccccc23)cc1`, for which the inhibition (reported as % activation of signal) is 11.2% (inactive).
For the compound `CCOC(=O)c1sc(N(Cc2ccccc2)C(=O)CN2C(=O)CN(C)C2=O)nc1C`, the inhibition (reported as % activation of signal) was -3.6% (inactive).
`CCc1ccc(OC2(C)CCN(CCOc3ccc(C)cc3)C2)cc1` (stereo not given): the inhibition (reported as % activation of signal) is 1.94% (inactive).
In the case of `COc1ccc(CC(=O)Nc2ccc(-c3nnc(-c4ccc(C)cc4)o3)cc2)cc1` it was 58.3% (active); in that of `OC[C@H]1O[C@@H](c2nc(-c3nc(-c4ccc(F)cc4)no3)cs2)[C@H](O)[C@@H](O)[C@H]1O`, 0.63% (inactive).
`CCOC(=O)N1CCN(Cc2nc3c(c(=O)n(C)c(=O)n3C)n2Cc2ccccc2)CC1`: the inhibition (reported as % activation of signal) is 1.29% (inactive).
As to `CC(NC(=O)COc1ccc(-c2ccccc2)cc1)C1CCCO1` (stereo not given), the inhibition (reported as % activation of signal) is -1.92% (inactive).
In the case of `Cc1ccc2nc(-c3ccco3)c(Cc3cccc(Cl)c3)n2c1` it was -0.88% (inactive).
Regarding `COc1ccc(NC(=O)CCCC(=O)c2ccccc2)cc1`, the inhibition (reported as % activation of signal) is 0.13% (inactive).
Take `O=C(COC(=O)c1ccccc1)Nc1ccccc1Sc1ccccc1`: the inhibition (reported as % activation of signal) was 0.84% (inactive).
Take `CC1(C(=O)NS(=O)(=O)c2ccccc2)CCN1C(=O)Cc1ccc(-c2ccccc2)cc1` (stereo not given): the inhibition (reported as % activation of signal) was 3.68% (inactive).
In the case of `C[C@H]([C@@H](O)[C@@H](O)[C@@H](C)C(C)(C)C)[C@H]1CC[C@H]2C3CC[C@H]4C[C@H](OS(=O)(=O)O)[C@@H](OS(=O)(=O)O)C[C@]4(C)[C@H]3CC[C@]12C` (stereo not given in full) it was 46.8% (inactive); in that of `O=C(c1ccco1)N1CCN(C(=O)C2CCCN(S(=O)(=O)c3cccc4nsnc34)C2)CC1` (stereo not given), 0.5% (inactive); in that of `CCOC(=O)C1=C(O)/C(=C/c2ccc(OCC(=O)Nc3ccc(C)cc3)cc2)N=C1C`, 26.9% (inactive).
`COc1ccc(NS(=O)(=O)c2ccc(C)c(C(=O)N(C)Cc3ccc(OC)cc3OC)c2)cc1`: the inhibition (reported as % activation of signal) was -0.59% (inactive).
Regarding `Cc1nnc(N/N=C/c2cccs2)[nH]c1=O`, the inhibition (reported as % activation of signal) was 56% (active).
In the case of `C/C(=N\NC(=O)CCn1nc(C)cc1C)C(C)(C)C` it was -0.8% (inactive); in that of `CCCNC(=O)c1cnc(-c2ccccc2)nc1-c1ccccc1`, 0.2% (inactive); in that of `Cc1nnc(N/N=C/c2ccccn2)[nH]c1=O`, 5.44% (inactive).
In the case of `CSc1ccccc1NC(=O)C(C)N1C(=O)c2ccccc2S1(=O)=O` (stereo not given) it was -0.34% (inactive); in that of `COc1ccc(NC(=O)Cn2c(-c3ccc(OC)cc3)cn(-c3ccc(C)cc3)c2=O)cc1`, -10.9% (inactive).
Regarding `O=C(Nc1ccc2ccccc2c1)Nc1ccc2snnc2c1`, the inhibition (reported as % activation of signal) was -8.95% (inactive).
In the case of `Cc1c(-c2ccccc2)n[nH]c1C(=O)N=Nc1c(O)[nH]c2ccccc12` it was 47.8% (inactive); in that of `CN(CCOc1ccccc1)C(=O)c1cc(-c2ccco2)nc2ccccc12`, 72.3% (active).
The same measure for `O=C(COC(=O)Cc1ccc(Cl)cc1Cl)NCc1ccco1`: -2.23% (inactive); for `COCCNC(=O)Nc1ccc2nc(-c3ccco3)c(-c3ccco3)nc2c1`: 110% (active); for `Cc1ccccc1CN1C[C@@H]2C[C@@H](c3cn(C)nc3-c3ccccc3)N3CCC[C@@]23C1=O`: -7.15% (inactive).
As to `COC(=O)C(NC(C)=O)(Nc1nc2c(s1)CCCC2)C(F)(F)F` (stereo not given), the inhibition (reported as % activation of signal) was 0.31% (inactive).
In the case of `COc1ccc(Cl)cc1NC(=O)CN(C)C(=O)c1cn(-c2ccccc2)nc1-c1cccs1`, the inhibition (reported as % activation of signal) was -24.5% (inactive).
In the case of `CCOc1ccc(CN2CCC(n3nccc3NC(=O)C3CC3)CC2)cc1CO` it was 55.5% (active); in that of `CC(C)(C)C(=O)N1CCC[C@@]1(CO)C(=O)O`, 5.81% (inactive).
Regarding `CCC(C)(C)NC(=O)CN(C(=O)CCC(=O)Nc1cc(C)ccn1)c1ccc2c(c1)OCCO2`, the inhibition (reported as % activation of signal) was -0.26% (inactive).
The same measure for `CC(NC(=S)NC1CCCCC1)C(c1ccccc1)N1CCOCC1` (stereo not given): 1.12% (inactive).
As for `COc1cc(-c2nnc(NC(=O)CS(=O)(=O)c3ccc(Cl)cc3)o2)cc(OC)c1OC`, the inhibition (reported as % activation of signal) is 64.7% (active).
Regarding `C=Cc1ccc(C(=O)N2CCCC(CCC(=O)N3CCN(c4ccccn4)CC3)C2)cc1` (stereo not given), the inhibition (reported as % activation of signal) was 80.1% (active).
The same measure for `Nc1cccc(-c2cncc(N3CCN(Cc4ccccn4)CC3)n2)c1`: -1.68% (inactive).
For the compound `O=C(c1ccccc1Cl)N(Cc1ccccc1F)N1C(=O)CCCC1=O`, the inhibition (reported as % activation of signal) was 1.73% (inactive).
In the case of `Clc1ccccc1CSc1nnc(-c2ccco2)c(-c2ccco2)n1` it was 92.8% (active).
